From the supplement of paper PMC3334620
The full ranking holds about 33,000 sequences; the median of “E-score (-0.5 to 0.5)” is about -0.0014, and the highest 2% start at about 0.25. Only a selection was taken, and the highest values are over-represented in it overall.

Target: T1, Cad1 (UniProt P24813)
T1 sequence: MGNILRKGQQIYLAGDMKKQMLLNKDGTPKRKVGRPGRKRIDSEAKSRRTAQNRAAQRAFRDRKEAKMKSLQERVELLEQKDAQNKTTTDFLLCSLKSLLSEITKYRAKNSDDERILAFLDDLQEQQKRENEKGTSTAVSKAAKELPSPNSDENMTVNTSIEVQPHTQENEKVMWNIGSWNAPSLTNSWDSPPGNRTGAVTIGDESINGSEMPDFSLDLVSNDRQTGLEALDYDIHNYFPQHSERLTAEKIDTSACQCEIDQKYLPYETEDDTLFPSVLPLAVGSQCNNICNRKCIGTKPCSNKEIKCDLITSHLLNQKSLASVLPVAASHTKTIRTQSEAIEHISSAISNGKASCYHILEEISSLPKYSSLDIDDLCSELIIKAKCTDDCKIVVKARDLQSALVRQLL
Test: PBM E-score (8-mer binding enrichment) (E-score (-0.5 to 0.5)); higher = stronger / more preferred TF binding
Details: protein concentration: 100 nM; construct: GST-full length
Protocol: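 Universal 'all 10-mer' protein binding microarrays (Agilent AMADID 015681) probed with GST-tagged S. cerevisiae TFs (full-length or DBD) made by in vitro transcription/translation (PURExpress), about 100-200 nM. Bound TF was detected with fluorescent anti-GST. Each ungapped 8-mer (which stands for itself and its reverse complement) is scored by the PBM enrichment score (E-score), a modified Wilcoxon-Mann-Whitney statistic from -0.5 to +0.5, computed with the Universal PBM Analysis Suite. Scale: above 0.35 generally sequence-specific binding.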

**Q.** How did the “PBM E-score” value turn out when GATGACAA was run?
**A.** 0.304

**Q.** With AAATTAGG as the sequence, how does the “PBM E-score” value read?
**A.** 0.13

**Q.** How did the “PBM E-score” value turn out when ATAAGATC was run?
**A.** 0.0938

**Q.** With ATGCCCGA as the sequence, how does the “PBM E-score” value read?
**A.** -0.0531

**Q.** For GTTTATGA, which “PBM E-score” value is on record?
**A.** 0.142

**Q.** With TCCGCGAA as the sequence, how does the “PBM E-score” value read?
**A.** 0.202

**Q.** With ACTAATTA as the sequence, how does the “PBM E-score” value read?
**A.** 0.377

**Q.** With CTGCGCGC as the sequence, how does the “PBM E-score” value read?
**A.** 0.302

**Q.** For ATGGTCTC, which “PBM E-score” value is on record?
**A.** 0.102

**Q.** With AATAGGGT as the sequence, how does the “PBM E-score” value read?
**A.** 0.0291

**Q.** For ACTATAGT, which “PBM E-score” value is on record?
**A.** 0.293

**Q.** With GGTTGAGA as the sequence, how does the “PBM E-score” value read?
**A.** -0.224

**Q.** How did the “PBM E-score” value turn out when AACCCCAA was run?
**A.** 0.113

**Q.** Which “PBM E-score” value does the source give for TTAACTAA here?
**A.** 0.291

**Q.** For CTACCTCA, which “PBM E-score” value is on record?
**A.** -0.107

**Q.** For ATATTTAC, which “PBM E-score” value is on record?
**A.** 0.228

**Q.** Which “PBM E-score” value does the source give for ACGCGCAA here?
**A.** 0.206

**Q.** For CCCAGACA, which “PBM E-score” value is on record?
**A.** -0.108

**Q.** For AGCGGCTC, which “PBM E-score” value is on record?
**A.** -0.0559

**Q.** With CAGCGCTC as the sequence, how does the “PBM E-score” value read?
**A.** 0.153

**Q.** Which “PBM E-score” value does the source give for CAATATAC here?
**A.** 0.0244

**Q.** For AGCGCTAT, which “PBM E-score” value is on record?
**A.** 0.278

**Q.** Which “PBM E-score” value does the source give for AGTAATAT here?
**A.** 0.346

**Q.** With AATCATGA as the sequence, how does the “PBM E-score” value read?
**A.** 0.317

**Q.** Which “PBM E-score” value does the source give for GTTCATGA here?
**A.** 0.262

**Q.** How did the “PBM E-score” value turn out when AAATTATC was run?
**A.** 0.246

**Q.** How did the “PBM E-score” value turn out when ACTGCGCG was run?
**A.** 0.0621

**Q.** CTAAGCAG was tested. Which “PBM E-score” value did it give?
**A.** -0.078

**Q.** GTATAAGA was tested. Which “PBM E-score” value did it give?
**A.** -0.0708

**Q.** ATGCTTAC was tested. Which “PBM E-score” value did it give?
**A.** 0.112

**Q.** For ACGAAAAG, which “PBM E-score” value is on record?
**A.** 0.0611

**Q.** AAGTAACG was tested. Which “PBM E-score” value did it give?
**A.** -0.0002

**Q.** For CACGCGAG, which “PBM E-score” value is on record?
**A.** 0.239

**Q.** For ATTTCCGA, which “PBM E-score” value is on record?
**A.** 0.0803

**Q.** ATGTGACA was tested. Which “PBM E-score” value did it give?
**A.** 0.281

**Q.** With CTAGACCA as the sequence, how does the “PBM E-score” value read?
**A.** 0.00762

**Q.** For ATTATCGC, which “PBM E-score” value is on record?
**A.** 0.282

**Q.** With AATATCCG as the sequence, how does the “PBM E-score” value read?
**A.** 0.265

**Q.** TACCACTA was tested. Which “PBM E-score” value did it give?
**A.** -0.0282

**Q.** How did the “PBM E-score” value turn out when CTTTACCA was run?
**A.** 0.00321

**Q.** How did the “PBM E-score” value turn out when AGGATCCC was run?
**A.** -0.144

**Q.** Which “PBM E-score” value does the source give for AGTCAGGC here?
**A.** 0.294

**Q.** For AGGTGCAA, which “PBM E-score” value is on record?
**A.** -0.0504

**Q.** For CATACTGA, which “PBM E-score” value is on record?
**A.** 0.103

**Q.** TCTTATCA was tested. Which “PBM E-score” value did it give?
**A.** 0.267

**Q.** Which “PBM E-score” value does the source give for AATCGACT here?
**A.** -0.039

**Q.** How did the “PBM E-score” value turn out when CGTAACTA was run?
**A.** -0.001

**Q.** How did the “PBM E-score” value turn out when CTTGAATA was run?
**A.** 0.118

**Q.** For GATAGTAA, which “PBM E-score” value is on record?
**A.** 0.156

**Q.** For GAACTATA, which “PBM E-score” value is on record?
**A.** 0.09

**Q.** How did the “PBM E-score” value turn out when AGTCGACA was run?
**A.** 0.22

**Q.** For CAGCCACC, which “PBM E-score” value is on record?
**A.** -0.0873

**Q.** For ATGGCCAT, which “PBM E-score” value is on record?
**A.** 0.252

**Q.** AATACACA was tested. Which “PBM E-score” value did it give?
**A.** 0.144

**Q.** With AATTAATC as the sequence, how does the “PBM E-score” value read?
**A.** 0.227

**Q.** How did the “PBM E-score” value turn out when CTAACGGA was run?
**A.** 0.294

**Q.** ATATTACC was tested. Which “PBM E-score” value did it give?
**A.** 0.28

**Q.** With ACCGTCAC as the sequence, how does the “PBM E-score” value read?
**A.** -0.176

**Q.** How did the “PBM E-score” value turn out when CCCAGCAA was run?
**A.** -0.0856

**Q.** TGTATTAA was tested. Which “PBM E-score” value did it give?
**A.** -0.00939

**Q.** How did the “PBM E-score” value turn out when GTATTTAA was run?
**A.** 0.0263

**Q.** Which “PBM E-score” value does the source give for GCTGGGCC here?
**A.** -0.297

**Q.** How did the “PBM E-score” value turn out when GTGCGGAA was run?
**A.** 0.0803

**Q.** With ATGGGGGC as the sequence, how does the “PBM E-score” value read?
**A.** -0.349

**Q.** With AAATCGTA as the sequence, how does the “PBM E-score” value read?
**A.** -0.0277

**Q.** How did the “PBM E-score” value turn out when ATAAAACA was run?
**A.** 0.0107

**Q.** How did the “PBM E-score” value turn out when ATATGATA was run?
**A.** 0.285

**Q.** How did the “PBM E-score” value turn out when CCTTAGCC was run?
**A.** -0.00184

**Q.** For ATGTCAGA, which “PBM E-score” value is on record?
**A.** -0.0566

**Q.** With AGAAAGAA as the sequence, how does the “PBM E-score” value read?
**A.** 0.0147

**Q.** With ATAATTTC as the sequence, how does the “PBM E-score” value read?
**A.** 0.154

**Q.** How did the “PBM E-score” value turn out when CACTAATA was run?
**A.** 0.183

**Q.** For AATTCCAT, which “PBM E-score” value is on record?
**A.** 0.0643

**Q.** Which “PBM E-score” value does the source give for AGAAAGCC here?
**A.** -0.051

**Q.** How did the “PBM E-score” value turn out when GTTATATA was run?
**A.** 0.232

**Q.** How did the “PBM E-score” value turn out when ATTTGATC was run?
**A.** -0.0183

**Q.** How did the “PBM E-score” value turn out when AGCATGCC was run?
**A.** -0.111

**Q.** With CAACCAAA as the sequence, how does the “PBM E-score” value read?
**A.** 0.0894

**Q.** With GATAATAA as the sequence, how does the “PBM E-score” value read?
**A.** 0.0805

**Q.** AACCAAAC was tested. Which “PBM E-score” value did it give?
**A.** -0.102

**Q.** CATAGGGC was tested. Which “PBM E-score” value did it give?
**A.** -0.163

**Q.** For AGCACTAC, which “PBM E-score” value is on record?
**A.** -0.0732

**Q.** GGATTACA was tested. Which “PBM E-score” value did it give?
**A.** 0.0354

**Q.** ATTTTTAC was tested. Which “PBM E-score” value did it give?
**A.** 0.0299

**Q.** Which “PBM E-score” value does the source give for ATATATAG here?
**A.** 0.175

**Q.** How did the “PBM E-score” value turn out when AAATGATC was run?
**A.** -0.133
